Assay outcomes as filed in PubChem.
A selection: hits, their analogues and other compounds. The true share with any hit is near 2.6%.
AmpC inh no det – blocks E. coli AmpC beta-lactamase in absence of detergent; hit rate 1.8% among 71,000; AmpC nitrocefin hydrolysis, absorbance 480 nm, no detergent; Potency, µM (series often up to 28.7 µM), for inactives: at the top dose activity change, negative = inhibition; P00811; AID 585; also: % of control where 0% means no effect
Target sequence (P00811 whole entry, looked up): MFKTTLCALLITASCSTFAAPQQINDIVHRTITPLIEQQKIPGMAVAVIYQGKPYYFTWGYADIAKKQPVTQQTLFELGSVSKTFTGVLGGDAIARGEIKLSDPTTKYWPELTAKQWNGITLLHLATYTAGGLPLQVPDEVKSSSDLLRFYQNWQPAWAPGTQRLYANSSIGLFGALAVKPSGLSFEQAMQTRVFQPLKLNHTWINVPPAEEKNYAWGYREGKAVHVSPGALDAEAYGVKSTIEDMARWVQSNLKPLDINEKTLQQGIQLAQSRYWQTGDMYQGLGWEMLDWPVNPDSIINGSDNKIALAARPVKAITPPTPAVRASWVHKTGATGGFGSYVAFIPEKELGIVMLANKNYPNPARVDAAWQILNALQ
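AmpC, 20 mM phosphate pH 7.0; 15 min cpd preinc, RT; start with nitrocefin (800 uM stock); A480 kinetic read, 20 s intervals, 4 min. No-enzyme wells = negative control.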
LT uptake inh – inhibitors of anthrax lethal toxin internalization. hit rate 0.67% among 70,000. Potency, µM (top dose mostly 40 µM), for the others: top-dose activity change, negative = inhibition, hits mostly inhibitors. Cells, anthrax lethal toxin internalization, FRET ratio (460/530); also: % is scaled to controls: 0 for no effect and ±100 for the full control effect; nearly all actives have a fitted effect of over 50% in size
Prx2 Sm inh – blocks S. mansoni peroxiredoxin 2 enzymatic activity. S. mansoni Prx2 activity coupled to TGR/GSH (TGR is thioredoxin glutathione reductase), NADPH fluorescence loss, qHTS. Potency, µM. hit rate 0.07% among 65,000. AID 448
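qHTS, coupled TGR/Prx2 format; 15 min compound preincubation at RT; reaction started with H2O2 (2.5 mM aliquot); kinetic NADPH fluorescence decrease, ex 365/em 450 nm.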
AmpC det inh – inhibitors of E. coli AmpC beta-lactamase with detergent; P00811; purified AmpC, nitrocefin hydrolysis with detergent; Potency, µM (highest dose often 28.7 µM), for inactives: at the top dose activity change, negative = inhibition; hit rate 0.09% among 71,000; AID 584; active = well fitted curve in the direction sought with a large enough effect; inconclusive = small, poorly fitted or top-dose-only effect; also: % is scaled to controls: 0 for no effect and ±100 for the full control effect
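E. coli AmpC (5.3 nM) in 20 mM phosphate pH 7.0 with 0.01% Triton X-100, preincubated 15 min RT with compound; nitrocefin (2 uL of 800 uM stock) hydrolysis followed by 480 nm absorbance every 20 s over 4 min.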
Starred values were filed as active, the others as inactive; ? = inconclusive; · = not tested or not shown; [ ] = remark or other dose. Unless noted, calls follow the shape of the full dose curve. Potency is read from the fitted curve at half-maximal effect.

SMILES	AmpC inh no det	LT uptake inh	Prx2 Sm inh	AmpC det inh
C[C@]1(O)CC[C@H]2[C@@H]3[C@@H](O)CC4=CC(=O)CC[C@@]4(C)[C@H]3CC[C@]21C	-4.4%[5.75 µM]	1.7%[8 µM]	>57	-3.9%[5.75 µM]
CC1CCCC(C)N1c1nnc(N)s1 (configuration not stated)	3.98µM*[single pt active]	-5.9%	>57	12.0%
CCOc1c(C(N)=O)c(-c2ccccc2)c2c(=O)[nH]c3ccccc3n12	12.6µM*	?	>57	0.9%
CCOC(=O)N1CCC(NC(=O)C2CCCN(S(=O)(=O)c3cccnc3)C2)CC1 (configuration not stated)	3.98µM*[single pt active]	-4.6%	>57	12.3%
COc1ccc2c(c1)OC13CCN(C)CC1C2C(C(=O)c1ccc(F)cc1)C(=O)N3 (configuration not stated)	3.98µM*[single pt active]	-17.7%	>57	16.3%
CCOC(=O)c1cc(-c2ccccc2)n(CC(=O)O)c1C	-5.0%	0.9%	>57	-4.5%
CC[C@@H]1CN2CC[C@@H]1C[C@H]2[C@@H](O)c1ccnc2ccc(OC)cc12	-8.7%	?	>57	-1.8%
O=C(CCN1CCCCC1)c1csc2ccccc12	2.2%[5.75 µM]	-9.2%[8 µM]	>57	-2.1%[5.75 µM]
CCCCCCCCCCCCCCCCCC(=O)O[C@H](CC(=O)O)C[N+](C)(C)C	76.0%	?	>57	-6.8%
COc1ccc(N2CCN(C(=O)c3cc4c(-c5ccc(Cl)cc5)nn(C)c4s3)CC2)cc1	3.98µM*[single pt active]	?	>57	11.6%
CCn1ncc(C2=NOC(C(=O)Nc3c(C)nn(Cc4ccc(F)cc4)c3C)C2)c1C (configuration not stated)	48.3%	-14.2%	>57	18.0%
CCOC(=O)CSc1nnc(N)s1	-10.9%	?	>57	1.6%
COc1ccc(C2CC(=O)N3CN(Cc4ccco4)CSC3=C2C#N)cc1 (configuration not stated)	-3.5%	?	>57	-2.8%
Cc1cccc(NC(=O)Nc2ccc(C#N)cc2)n1	0.1%	-6.6%	>57	2.9%
O=C(Nc1ccc(Nc2ccccc2)cc1)c1ccc(Br)o1	-10.9%	12.6µM*	>57	0.5%
N#Cc1c(-c2ccccc2)cc(-c2ccco2)c(C#N)c1N	6.31µM*	?	·	12.4%
COC(=O)C1=C(C)Nc2ccc(C)cc2S1	3.98µM*[single pt active]	-17.1%	>57	12.5%
CCn1c2ccccc2c2cc(NC(=O)C3CCN(S(=O)(=O)c4cccs4)CC3)ccc21	12.6µM*	-28.5%	>57	-1.1%
COc1ccc(-c2nc(CS(=O)CC(=O)NCc3cccnc3)c(C)o2)cc1 (configuration not stated)	3.16µM*[single pt active]	0.1%	>57	8.9%
CNCCCC1c2ccccc2C=Cc2ccccc21	1.2%[12.8 µM]	4.3%[3.58 µM]	>57	-1.2%[12.8 µM]
COc1ccccc1S(=O)Cc1ccc(C(=O)NCc2ccccc2Cl)o1 (configuration not stated)	3.98µM*[single pt active]	?	>57	12.2%
CCCN1C(=O)c2cc(C(=O)Nc3ccccc3CC)ccc2C1O (configuration not stated)	3.98µM*[single pt active]	-11.3%	>57	13.4%
CC[C@H]1C(=O)OC[C@@H]1Cc1cncn1C	-9.4%	-8.3%	>57	-1.0%
O=C1Nc2ccccc2C(O)(C(=O)NCc2ccco2)N1c1ccc(Cl)c(Cl)c1 (configuration not stated)	-6.1%	7.94µM*	>57	-2.6%
C=CCn1c(=O)n(CCOC)c(=O)c2sc3ccccc3c21	3.98µM*[single pt active]	-10.4%	>57	11.8%
SMILES	AmpC inh no det	LT uptake inh	Prx2 Sm inh	AmpC det inh
O=C1CN2CCN(CC2)CC(=O)Nc2ccc(cc2)S(=O)(=O)c2ccc(cc2)NC(=O)CN2CCN(CC2)CC(=O)Nc2ccc(cc2)S(=O)(=O)c2ccc(cc2)N1	8.7%[5.75 µM]	-7.4%[8 µM]	>57	-3.2%[5.75 µM]
O=[N+]([O-])c1cccc(/C=N\NC2=CS(=O)(=O)C=C2)c1	-1.6%[5.75 µM]	-0.3%[8 µM]	>57	0.6%[5.75 µM]
N#CC(=C(/N)Sc1ccccc1N)/C(C#N)=C(/N)Sc1ccccc1N	?	?	>57	-5.0%
O=S(=O)(O)c1ccc(NN(c2c(O)ccc3ccccc23)S(=O)(=O)O)cc1	-8.7%[5.75 µM]	-8.5%[8 µM]	>57	-2.7%[5.75 µM]
CCOc1ccc2[nH]c(C)c(CN3CCN(CC)CC3)c(=O)c2c1	-14.4%	-18.1%	>57	5.6%
O=C(CN1C(=O)C2C3C=CC(C3)C2C1=O)Nc1ccc2nccnc2c1 (configuration not stated)	3.98µM*[single pt active]	7.1%	>57	12.9%
Clc1ccc(Nc2ncnc3c2cnn3-c2ccccc2)cc1	-4.3%	10µM*	>57	6.4%
O=C1c2sc3nc4c(c(=O)n3c2C(=O)N1c1ccccc1)CCC4	-12.7%	-21.1%	>57	11.9%
O=C(Oc1ccc(S(=O)(=O)F)cc1F)c1ccccc1Cl	-10.7%[5.75 µM]	3.2%[8 µM]	>57	-6.0%[5.75 µM]
